Out of some 5,500 compounds screened, about 2,000 (36%) were called active. Inconclusive results (about 18%) are left out. Cut-off read from the data, not from the text of the source: active = normalized growth mostly below about 0.91 (no sharp cut-off); inconclusive = no clear call, values can overlap the other calls; inactive = mostly above about 0.92. Some of the results follow.
Experiment: chemical genetic growth profiling, strain panel (AID 1159580);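 note: tested at 20 µM; growth read once vehicle control cultures reached saturation at 30 °C; 1 = growth at the plate median or of vehicle wells; lower values mean less growth of the strain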
Settings: S. cerevisiae deletion strains, growth OD

Measured: normalized growth

CCOC(=O)NC(=S)NC12CC3CC(CC(C3)C1)C2
inactive: locus YAR019C, strain CDC15, stronger effect = lower value 0.978 | locus YBL105C, strain PKC1, stronger effect = lower value 0.983 | locus YBR135W, strain CKS1, stronger effect = lower value 0.977 | locus YBR136W, strain MEC1, stronger effect = lower value 0.962 | locus YBR160W, strain CDC28, stronger effect = lower value 0.984 | locus YDL017W, strain CDC7, stronger effect = lower value 0.982 | locus YDL028C, strain MPS1, stronger effect = lower value 0.978 | locus YDL101C, strain DUN1, stronger effect = lower value 0.979 | locus YDL108W, strain KIN28, stronger effect = lower value 0.957 | locus YDL132W, strain cdc53, stronger effect = lower value 0.971 | locus YDL214C, strain PRR2, stronger effect = lower value 0.875 | locus YDR052C, strain DBF4, stronger effect = lower value 0.993 | locus YDR054C, strain cdc34, stronger effect = lower value 0.967 | locus YDR226W, strain ADK1, stronger effect = lower value 0.975 | locus YDR477W, strain SNF1, stronger effect = lower value 0.894 | locus YER123W, strain YCK3, stronger effect = lower value 0.827 | locus YER133W, strain GLC7, stronger effect = lower value 0.86 | locus YFL009W, strain cdc4, stronger effect = lower value 0.972 | locus YFL029C, strain CAK1, stronger effect = lower value 0.974 | locus YFR003C, strain YPI1, stronger effect = lower value 0.981 | locus YFR019W, strain FAB1, stronger effect = lower value 0.955 | locus YFR028C, strain CDC14, stronger effect = lower value 0.97 | locus YGR040W, strain KSS1, stronger effect = lower value 0.872 | locus YGR052W, strain FMP48, stronger effect = lower value 0.947 | locus YGR092W, strain DBF2, stronger effect = lower value 0.787 | locus YHR030C, strain SLT2, stronger effect = lower value 0.897 | locus YHR079C, strain IRE1, stronger effect = lower value 0.915 | locus YHR082C, strain KSP1, stronger effect = lower value 0.946 | locus YHR205W, strain SCH9, stronger effect = lower value 0.965 | locus YIL147C, strain SLN1, stronger effect = lower value 0.981 | locus YJL095W, strain BCK1, stronger effect = lower value 0.964 | locus YJL128C, strain PBS2, stronger effect = lower value 0.953 | locus YJL157C, strain FAR1, stronger effect = lower value 0.865 | locus YJR016C, strain ILV3, stronger effect = lower value 0.985 | locus YJR066W, strain TOR1 (second series), stronger effect = lower value 0.789 | locus YJR066W, strain TOR1, stronger effect = lower value 0.903 | locus YKL048C, strain ELM1, stronger effect = lower value 0.968 | locus YKL067W, strain YNK1, stronger effect = lower value 0.896 | locus YKL101W, strain HSL1, stronger effect = lower value 0.923 | locus YKL193C, strain SDS22, stronger effect = lower value 0.982 | locus YKL203C, strain TOR2, stronger effect = lower value 0.958 | locus YLR113W, strain HOG1, stronger effect = lower value 0.926 | locus YLR133W, strain CKI1, stronger effect = lower value 0.934 | locus YLR403W, strain SFP1, stronger effect = lower value 0.851 | locus YML070W, strain DAK1, stronger effect = lower value 0.878 | locus YMR001C, strain CDC5, stronger effect = lower value 0.973 | locus YMR205C, strain PFK2 (second series), stronger effect = lower value 0.917 | locus YMR277W, strain FCP1, stronger effect = lower value 0.977 | locus YNL006W, strain LST8, stronger effect = lower value 0.971 | locus YNL020C, strain ARK1, stronger effect = lower value 0.901 | locus YNL161W, strain CBK1, stronger effect = lower value 0.987 | locus YNL183C, strain NPR1, stronger effect = lower value 0.939 | locus YNL207W, strain RIO2, stronger effect = lower value 0.97 | locus YNL222W, strain SSU72, stronger effect = lower value 0.982 | locus YNL307C, strain MCK1 (second series), stronger effect = lower value 0.881 | locus YOL078W, strain AVO1, stronger effect = lower value 0.972 | locus YOL136C, strain PFK27, stronger effect = lower value 0.898 | locus YOR061W, strain CKA2, stronger effect = lower value 0.845 | locus YOR119C, strain RIO1, stronger effect = lower value 0.934 | locus YOR231W, strain MKK1, stronger effect = lower value 0.926 | locus YOR329C, strain SCD5, stronger effect = lower value 0.984 | locus YPL031C, strain PHO85, stronger effect = lower value 0.87 | locus YPL153C, strain RAD53, stronger effect = lower value 0.863 | locus YPL204W, strain HRR25, stronger effect = lower value 0.876 | locus YPL209C, strain IPL1, stronger effect = lower value 0.981 | locus YPL256C, strain CLN2, stronger effect = lower value 1 | locus YPR025C, strain CCL1, stronger effect = lower value 0.982 | locus YPR106W, strain ISR1, stronger effect = lower value 0.992 | locus YPR111W, strain DBF20, stronger effect = lower value 0.996 | strain NNK1, stronger effect = lower value 0.988 | strain TSCII, stronger effect = lower value 0.971
